The record followed here is PubChem BioAssay (NCI).

The panel holds about 83,000 compounds, 20% with a hit somewhere; the sample as a whole holds those more often.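 Note: values are percent growth. 100 is the growth of untreated cells, values between 100 and 0 indicate rising inhibition; between -100 and 0 indicates cell death.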 Values without a mark were called inactive. The source made the active and inactive calls. Rule for the calls: active = growth percent below 10; inactive = the rest.

Some test systems named below: HCT-15 colon; HT29 colon; SNB-75 CNS; SNB-19 CNS; U251 CNS; PC-3 prostate; SK-MEL-5 melanoma; UACC-62 melanoma; LOX IMVI melanoma; SK-MEL-28 melanoma; SK-MEL-2 melanoma; EKVX NSCLC; SN12C renal; UO-31 renal; TK-10 renal; ACHN renal; CAKI-1 renal; A498 renal; CCRF-CEM leukemia.
Common to all, as to experiment: NCI-60 one-dose screen, 48 h (100 = growth as untreated, 0 = no growth, -100 = all killed)
Common to all, as to conditions: 10 µM unless noted

Take `N#CC(C(=O)/C(=N/NC(=O)c1ccccc1O)C(C#N)c1ccccc1)c1ccccc1` (stereo not given): the growth was 43.1% in the assay on HCT-15 colon; 101% in the assay on HT29 colon; 18% in the assay with SNB-75 CNS; 33.2% in the assay with SNB-19 CNS; 6.45% (active) in the assay with U251 CNS; 55.2% with PC-3 prostate. In addition, the growth with SK-MEL-5 melanoma was 81.7%; with UACC-62 melanoma it was 21.7%; in the assay with LOX IMVI melanoma, 44.7%; in the assay on SK-MEL-28 melanoma, 83.7%; in the assay with SK-MEL-2 melanoma it was 68.6%; in the assay on EKVX NSCLC, 76.7%. Further, the growth was 52.5% with SN12C renal; 29.4% in the assay with UO-31 renal; 69.7% with TK-10 renal; 31% in the assay with ACHN renal; 82.5% in the assay on CAKI-1 renal; 30.9% in the assay with A498 renal.
Turning to `C#Cc1cccc(NC(=O)Nc2cccc(NC(=O)CCl)c2)c1`, the growth in the assay on HCT-15 colon was -56.5% [8.25 µM] (active); in the assay on HT29 colon, 18% [8.25 µM]; in the assay on SNB-75 CNS, 30% [8.25 µM]; in the assay with SNB-19 CNS, -11% [8.25 µM] (active); with U251 CNS it was -88% [8.25 µM] (active); with PC-3 prostate, -26.3% [8.25 µM] (active). Also, the growth was -96% [8.25 µM] (active) in the assay with SK-MEL-5 melanoma; -61.6% [8.25 µM] (active) in the assay on UACC-62 melanoma; -93.8% [8.25 µM] (active) in the assay with LOX IMVI melanoma; 48.5% [8.25 µM] in the assay on SK-MEL-28 melanoma; 6.45% [8.25 µM] (active) in the assay with SK-MEL-2 melanoma; 102% [8.25 µM] in the assay with EKVX NSCLC. Also, the growth in the assay with SN12C renal was -67.7% [8.25 µM] (active); with UO-31 renal, -64.7% [8.25 µM] (active); in the assay on TK-10 renal, -59.8% [8.25 µM] (active); in the assay with ACHN renal it was -72.7% [8.25 µM] (active); in the assay on CAKI-1 renal, 15.8% [8.25 µM]; in the assay with A498 renal it was 76.5% [8.25 µM]. The growth in the assay on CCRF-CEM leukemia was 14.9% [8.25 µM].
In the case of `CCNc1nc2ccc(Nc3ccnc4cc(Cl)ccc34)cc2[nH]1`, the growth in the assay on HCT-15 colon was 89.8%; in the assay on HT29 colon, 51.1%; with SNB-75 CNS, 87.3%; in the assay on SNB-19 CNS it was 84.8%; with U251 CNS it was 75.2%; in the assay with PC-3 prostate, 63.9%. The growth in the assay with SK-MEL-5 melanoma was 82.6%; in the assay with UACC-62 melanoma, 92.5%; with LOX IMVI melanoma, 70.6%; with SK-MEL-28 melanoma it was 99.5%; with SK-MEL-2 melanoma it was 103%; in the assay with EKVX NSCLC, 89.9%. Besides, the growth with SN12C renal is 75.3%; in the assay on UO-31 renal it was 84.9%; in the assay on TK-10 renal, 99.4%; in the assay on ACHN renal it was 103%; in the assay with CAKI-1 renal, 98.9%; with A498 renal, 89.5%. In addition, the growth with CCRF-CEM leukemia was 42.8%.
In the case of `N#CC1=C(N)Oc2c(cnn2-c2ccc([N+](=O)[O-])cc2[N+](=O)[O-])C1c1ccccc1` (stereo not given), the growth is 93.2% in the assay on HCT-15 colon; 110% in the assay on HT29 colon; 86.5% in the assay on SNB-75 CNS; 104% in the assay on SNB-19 CNS; 102% in the assay on U251 CNS; 105% with PC-3 prostate. The growth in the assay with SK-MEL-5 melanoma was 97.1%; in the assay with UACC-62 melanoma it was 93%; in the assay with LOX IMVI melanoma, 102%; in the assay on SK-MEL-28 melanoma, 106%; with SK-MEL-2 melanoma, 110%; with EKVX NSCLC it was 90.6%. The growth was 101% in the assay on SN12C renal; 79.9% in the assay with UO-31 renal; 99.4% in the assay with TK-10 renal; 103% with ACHN renal; 90.6% with CAKI-1 renal; 50.7% in the assay on A498 renal. Moreover, the growth in the assay with CCRF-CEM leukemia was 79.7%.
Turning to `Cn1cc(-c2nc(-c3c[nH]c4c(Cl)nccc34)cs2)c2cc(Br)ccc21`, the growth was 66.5% in the assay on HCT-15 colon; 74.9% in the assay with HT29 colon; 94% with SNB-75 CNS; 97.6% in the assay with SNB-19 CNS; 77.9% with U251 CNS; 81.2% in the assay on PC-3 prostate. Further, the growth with SK-MEL-5 melanoma is 88%; in the assay with UACC-62 melanoma it was 80.3%; with LOX IMVI melanoma, 73.4%; in the assay with SK-MEL-28 melanoma, 88.9%; in the assay with SK-MEL-2 melanoma, 87.6%; in the assay on EKVX NSCLC, 74.1%. The growth was 88.9% with SN12C renal; 84.5% in the assay with UO-31 renal; 86.3% in the assay with TK-10 renal; 76.5% in the assay with ACHN renal; 92.4% with CAKI-1 renal; 72.3% in the assay with A498 renal. Moreover, the growth in the assay on CCRF-CEM leukemia was 74.4%.
Take `C[C@H]1[C@H]2[C@H]3CC[C@@H]4[C@@]5(C)CC[C@H](O)C(C)(C)[C@@H]5CC[C@@]4(C)[C@]3(C)CC[C@]23CO[C@]1(C)[C@@H](C(=O)/C=C\c1ccco1)C3`: the growth in the assay on HCT-15 colon was 106%; in the assay on HT29 colon, 98.1%; with SNB-75 CNS it was 78.4%; with SNB-19 CNS, 75.3%; with U251 CNS it was 69.4%; in the assay with PC-3 prostate it was 92.7%. Further, the growth with SK-MEL-5 melanoma was 8.55% (active); in the assay on UACC-62 melanoma it was 7.16% (active); with LOX IMVI melanoma, 89%; in the assay with SK-MEL-28 melanoma, 36.7%; in the assay with SK-MEL-2 melanoma it was 9.51% (active); with EKVX NSCLC, 105%. Further, the growth in the assay on SN12C renal was 101%; in the assay with UO-31 renal, 77%; in the assay on TK-10 renal, 97.4%; in the assay on ACHN renal, 44.3%; in the assay on CAKI-1 renal it was 55.8%; in the assay on A498 renal, 96.2%. In addition, the growth in the assay with CCRF-CEM leukemia is 101%.
As to `CC(c1ccccc1)C(C(=O)c1ccccc1)c1ccccc1` (stereo not given), the growth with HCT-15 colon is 107%; with HT29 colon it was 75.4%; in the assay on SNB-75 CNS it was 63.9%; in the assay with SNB-19 CNS it was 91%; with U251 CNS it was 96.3%; in the assay with PC-3 prostate it was 94.8%. Besides, the growth is 98.5% in the assay with SK-MEL-5 melanoma; 94% with UACC-62 melanoma; 82.3% in the assay on LOX IMVI melanoma; 94% with SK-MEL-28 melanoma; 85.1% with SK-MEL-2 melanoma; 98.5% in the assay on EKVX NSCLC. The growth is 88.5% in the assay with SN12C renal; 119% in the assay on UO-31 renal; 66.2% in the assay on TK-10 renal; 48.9% with ACHN renal; 89.2% with CAKI-1 renal; 93.3% in the assay on A498 renal.
For `O=[N+]([O-])c1ccc(N=Nc2cc(S(=O)(=O)O)c3cccc(S(=O)(=O)O)c3c2O)cc1`, the growth in the assay on HCT-15 colon is 118%; with HT29 colon, 111%; with SNB-75 CNS, 104%; in the assay with SNB-19 CNS it was 112%; in the assay with U251 CNS, 104%; in the assay with PC-3 prostate it was 98.5%. In addition, the growth in the assay on SK-MEL-5 melanoma is 104%; in the assay on UACC-62 melanoma, 108%; with LOX IMVI melanoma, 106%; in the assay with SK-MEL-28 melanoma, 117%; in the assay with SK-MEL-2 melanoma it was 106%; with EKVX NSCLC it was 82.7%. Moreover, the growth in the assay with SN12C renal is 104%; in the assay with UO-31 renal it was 66.1%; in the assay on TK-10 renal it was 127%; in the assay on ACHN renal, 107%; in the assay with CAKI-1 renal, 57.4%; in the assay on A498 renal, 124%. In the assay with CCRF-CEM leukemia, the growth was 119%.
